# SKN-1 inh: blocks SKN-1 activity in C. elegans; C. elegans VP596 Pgst-4::GFP/RFP ratio, acrylamide-induced, 24 h; inhibition, % at 21.8 µM; actives 0.49% (n = 360,000); AID 624304;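 active = interference check ratio from 0.5 to 1.5 plus GFP to RFP signal ratio inhibition reaching or exceeding a fixed threshold, cut at about 30% in these data, passing the limit was not always enough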
# Myeloid diff MLP: promotes myeloid progenitor differentiation; ER-HoxA9 myeloid progenitors, lysozyme-GFP differentiation, flow cytometry; calls only at 10 µM; actives 1% (n = 360,000);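 active = normalized GFP-positive differentiation at or above the plate's own cutoff, the solvent-only control mean plus 3 SD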;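 note: cells exposed to compound for four days before flow analysis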
# M1 PAM: potentiates human M1 receptor response to acetylcholine; P11229; CHO-K1 hM1, Fluo-8 calcium fluorescence, ACh EC20; 0% = ACh EC20, 100% = maximal ACh; activation, % at 3 µM; actives 0.088% (n = 360,000); AID 588819; in the data active = activation above about 19%, passing the limit was not always enough
# M1 ag: human M1 muscarinic receptor agonism; P11229; CHO-K1 hM1, Fluo-8 calcium fluorescence, agonist mode; 0% DMSO, 100% acetylcholine EC100; activation, % at 3 µM; actives 0.33% (n = 360,000);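 active = activation above the run's mean compound activation plus 3 SD, cut at about 16% in these data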;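 note: peak over basal fluorescence ratio within a 140 s kinetic read after compound addition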
# ATG4B inh: ATG4B (human) cysteine protease inhibition. Q9Y4P1. ATG4B cleavage of LC3-PLA2, NBD-HPC fluorescence, 1 h. inhibition, % at 8.33 µM. actives 0.51% (n = 340,000); in the data active = inhibition above about 40%
# Target sequence (Q9Y4P1 whole entry, looked up): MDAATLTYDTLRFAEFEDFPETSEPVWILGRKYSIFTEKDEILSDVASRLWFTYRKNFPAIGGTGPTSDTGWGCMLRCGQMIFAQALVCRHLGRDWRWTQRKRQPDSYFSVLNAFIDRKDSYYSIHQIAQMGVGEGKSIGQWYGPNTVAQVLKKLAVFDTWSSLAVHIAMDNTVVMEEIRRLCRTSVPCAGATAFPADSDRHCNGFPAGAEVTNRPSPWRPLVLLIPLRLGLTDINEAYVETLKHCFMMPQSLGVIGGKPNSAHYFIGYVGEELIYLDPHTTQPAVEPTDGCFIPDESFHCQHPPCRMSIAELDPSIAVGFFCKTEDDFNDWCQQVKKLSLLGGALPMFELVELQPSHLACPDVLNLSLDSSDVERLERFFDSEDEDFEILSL
# CHRM1 antagonist: human CHRM1 antagonism | P11229 | CHO-K1 hM1, Fluo-8 calcium fluorescence, ACh EC80 antagonist | inhibition, % at 3 µM | actives 1.3% (n = 360,000) | AID 588852;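 active = percent inhibition above its own plate's cutoff, namely the mean of that plate's compound wells plus 3 SD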;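 note: peak over basal fluorescence ratio during 140 s after agonist addition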
# Hits are given with their value; 0 = inactive; ? = inconclusive; - = no result given; + = active, no number. Sampled rows, rich in hits. Any-hit rate of the full collection: about 3.5%.
SMILES,SKN-1 inh,Myeloid diff MLP,M1 PAM,M1 ag,ATG4B inh,CHRM1 antagonist
O=C(Nc1ccc(N2CCOCC2)cc1N1CCOCC1)c1ccccc1,0,0,0,0,0,0
O=C(NCCCN1CCCC1)c1[nH]c(C(F)(F)F)nc1-c1ccccc1,0,0,0,0,-,0
Cc1cc(OCC(O)CN2CCc3ccccc3C2)cc(C(C)C)c1 (stereo not drawn),0,0,0,0,0,32
Cc1cc2nc(C)n(CCCNC(=O)Nc3ccc(C#N)cc3)c2cc1C,0,0,0,0,0,57
CCOC(=O)CC1=C(C(=O)OCC)C(c2cccnc2)C(C#N)=C(N)O1 (stereo not drawn),0,0,0,0,0,0
CSC(=Nc1ccccc1)N=C(SCc1ccccc1)N(C)C,0,-,0,0,0,49.0
CCC(C)NC(=O)c1ccc(CN2CCc3ccccc3C2)cc1 (stereo not drawn),0,0,0,0,0,65
CCOC(=O)Cc1cc(=O)[nH]n(-c2ccccc2)c1=O,0,0,0,0,0,0
c1ccc(CN2CCN(Cc3nnc(-c4ccccc4)o3)CC2)cc1,0,0,0,0,0,35
Clc1cccc(-c2ccc3nccn3c2)c1Cl,0,0,0,0,-,0
COc1ccc(NC(=O)CCNC(=O)C2CCN(S(=O)(=O)c3ccc(OC)cc3)CC2)cc1,0,0,0,0,0,0
CCC1CCCCN1C/C=C/c1ccccc1[N+](=O)[O-] (stereo not drawn),0,0,0,0,0,88.7
CN(Cc1ccc(Cl)c(Cl)c1)C(c1cc2ccccc2o1)c1nnnn1C(C)(C)C (stereo not drawn),0,0,-,-,-,-
CC(C)Oc1ccc(C(=O)Nc2cccc(S(=O)(=O)N3CCCC3)c2)cc1,0,0,0,0,0,48
O=C(Nc1ccc(CN2CCOCC2)cc1)c1cc2ccccc2o1,56,0,0,0,0,0
CN1CCN(S(=O)(=O)c2cc([N+](=O)[O-])ccc2N/N=C/c2ccc(Cl)cc2)CC1,0,0,0,0,0,0
CCOc1ccc(NC(=O)CN2C(=O)NC(C)(c3ccc(OC(F)F)cc3)C2=O)cc1 (stereo not drawn),0,-,0,32.1,0,0
O=c1c(/C=C(\O)c2ccc(F)cc2)nc2ccccc2n1-c1ccccc1,0,+,0,0,0,0
COc1ccc(-c2csc(NC(=O)C3CCN(c4ncnc5sc(C)c(C)c45)CC3)n2)cc1OC,0,?,0,0,0,46.4
CC1(C)CC(NC(=O)c2ccc(Cl)c(Cl)c2)CC(C)(C)N1,0,0,0,0,0,0
C=CCn1c(Cc2ccc(OC)cc2)nnc1SCC(N)=O,0,0,0,0,0,0
Cc1ccc(NC2=Nc3ccccc3N3C2=Nc2c(c(C)nn2-c2ccccc2)C3c2ccc(O)c(O)c2)cc1 (stereo not drawn),36.0,0,0,0,0,0
Brc1ccccc1OCCCCCN1CCOCC1,0,0,0,0,0,0
COc1ccc(-c2nn(CC(=O)Nc3ccc(Cl)c(Cl)c3)c(=O)c3ccccc23)cc1,39,0,0,0,0,0
O=C(NNC(=S)NC(=O)c1ccccc1)c1cccc([N+](=O)[O-])c1,0,0,0,16.6,0,0
SMILES,SKN-1 inh,Myeloid diff MLP,M1 PAM,M1 ag,ATG4B inh,CHRM1 antagonist
CCCOc1ccc(C(=O)Nc2ccc(N3CCOCC3)cc2N2CCOCC2)cc1OCC,0,0,0,0,-,0
O=[N+]([O-])c1ccc(COc2cccc3cccnc23)cc1,36.3,0,0,0,0,0
NC(=O)c1ccc(NC(=O)CSc2nnc(-c3ccncc3)n2Cc2ccco2)cc1,0,0,0,0,0,0
O=C(O)c1cn(Cc2ccccc2)c2ccc(Cl)cc2c1=O,0,0,0,47,0,0
Cc1[nH]n(-c2ccccc2)c(=O)c1S(=O)(=O)c1ccccc1,0,0,0,0,0,0
CCOC(=O)c1c(NC(=O)CN2C(=O)NC3(CCC(C)CC3)C2=O)sc(C(=O)N(C)C)c1C (stereo not drawn),0,0,0,0,0,0
CC1(N=Cc2cc(Cl)ccc2O)COP(=O)(NC2CCCC2)OC1 (stereo not drawn),0,0,0,0,0,0
CCNc1ccc(Br)cc(C(=O)/C=C/c2c(Cl)cccc2Cl)c1=O,0,+,0,0,0,0
CCN1CCSc2ccc(C(=O)NCc3ccccc3F)cc21,0,+,0,0,0,0
C[N+](C)(C)CCCCCCCCCC[N+](C)(C)C,0,0,0,0,0,0
C[C@@H]1CN([C@@H](C)CO)C(=O)CCCn2cc(nn2)CO[C@H]1CN(C)S(=O)(=O)c1ccccc1C#N,0,0,0,0,-,0
CCOC(=O)C1CCCN(C(=O)c2ccc(CS(=O)(=O)c3ccc(C)cc3)o2)C1 (stereo not drawn),0,0,0,56.1,0,0
COc1ccc(C)cc1NC(=O)CNc1ccccc1CN(C)C1CCCCC1,0,0,0,0,0,51
COc1ccc(OC)c2cc3ccccc3cc12,0,+,0,0,0,0
COc1ccc(S(=O)(=O)Nc2ccc(S(=O)(=O)Nc3ccc(F)cc3)cc2)cc1C,36,0,0,0,0,0
NCCCC(N)(C(=O)O)C(F)F (stereo not drawn),0,+,0,0,0,0
Cc1nn(-c2ccccc2)c(N)c1-c1ccccc1,0,0,0,0,0,0
CN1CCN(CCNC(=O)Cn2c(=O)c3cccn3c3ccc(F)cc32)CC1,0,0,0,0,0,0
COc1cccc(C2CC(c3cccs3)=NN2C(=O)CSC2=NN3CCCC(=O)N=C3S2)c1OC (stereo not drawn),0,+,0,0,0,0
O=C(Nc1ccccc1C(F)(F)F)C(O)(c1ccccc1)C1CCCCC1 (stereo not drawn),0,0,0,0,0,0
Cc1cc(C)cc(NC(=O)C(c2ccccc2)N2CCN(CC(=O)NC3CC3)CC2)c1 (stereo not drawn),0,0,0,0,0,0
COc1ccc(OC)c(CNc2ncc(-c3cccc([N+](=O)[O-])c3)n2C)c1,0,0,0,0,0,45
CC(C)[C@@H]1CN=C(N)N1C[C@@H]1CCCN1C[C@H](C)N1C[C@@H](Cc2ccccc2)N(CCc2ccc(Cl)c(Cl)c2)C1=N,0,0,0,0,0,46
CCc1nc2ccc(C(=O)Nc3ccc(NC(C)=O)cc3)cn2c1N(C)CCCc1ccccc1,0,0,0,0,-,47
CN1CCN(C(c2cccc(Cl)c2)c2ccccc2Cl)CC1 (stereo not drawn),0,0,0,0,0,88
O=C(COC(=O)c1c(Cl)cccc1Cl)NCC1CCCO1 (stereo not drawn),0,0,0,0,0,0
O=C(c1ccc(-n2ccnc2)cc1)N1CCCC(CO)(Cc2cccc(Cl)c2)C1 (stereo not drawn),0,0,0,0,0,0
CN(C)c1ccc(CNn2cnnc2SCC(=O)NC(C)(C)C)cc1,0,0,0,0,0,42

# Compound activity deposited in PubChem by several laboratories.
